In PubChem BioAssay AID1626 (SRMLSC, 2009):
The campaign covered roughly 220,000 compounds. About 2,000 (0.91%) were called active. Roughly 2% stayed inconclusive and do not appear here. Rule as the data show it: inconclusive = inhibition above about 80% without an active follow-up result; inactive = below that; test concentration not stated here. These entries were drawn from the full list. Results with a measured potency or affinity are listed apart.

Assay: M. tuberculosis H37Rv growth inhibitors, H37Rv strain (AID 1626);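 also: bacteria incubated seven days before Alamar blue readout; 0% = bacteria only wells and 100% = bacteria with antibiotic wells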
Conditions: active compounds read high, concentration not given here

Q: Which inhibition does the source give for `Cc1cccc(-n2ncc3c(Nc4ccc(F)cc4)ncnc32)c1` here?
A: 8.29% (inactive)

Q: Which inhibition does the source give for `COc1ccc(N2C(=O)c3ccccc3S2(=O)=O)cc1` here?
A: -3.28% (inactive)

Q: For `COc1ccc(CN2CN=C(Nc3nc4ccccc4s3)NC2)cc1`, which inhibition is on record?
A: -0.93% (inactive)

Q: With `CCNC(=S)N/N=C/c1ccc(OCCOc2ccccc2C)cc1` as the compound, how does the inhibition read?
A: -4.17% (inactive)

Q: For `COC(=O)c1ccc(CNC(=O)COc2ccccc2Br)o1`, which inhibition is on record?
A: 5.3% (inactive)

Q: For `CC[n+]1ccccc1/C=C/Nc1ccccc1`, which inhibition is on record?
A: -7.49% (inactive)

Q: For `O=C(CSc1nccc(=O)[nH]1)Nc1ccc2c(c1)OCCO2`, which inhibition is on record?
A: 31.1% (inactive)

Q: Which inhibition does the source give for `O=C(CSc1nccc(=O)[nH]1)Nc1ccc(F)c(Cl)c1` here?
A: -0.08% (inactive)

Q: Which inhibition does the source give for `S=c1[nH]nc(-c2ccncc2)n1/N=C/C(Cl)=C\c1ccccc1` here?
A: 6.36% (inactive)

Q: Which inhibition does the source give for `COc1cc(CNc2ncn[nH]2)ccc1OCc1cccc(C)c1` here?
A: 5.16% (inactive)

Q: With `COc1ccc(O)c(C(=O)c2cnc3c(c2)CN(C)C(=O)N3)c1` as the compound, how does the inhibition read?
A: -1.06% (inactive)

Q: With `CC1(C)CC(NC(=O)c2ccccn2)CC(C)(C)N1O` as the compound, how does the inhibition read?
A: 1.26% (inactive)

Q: Which inhibition does the source give for `S=C1NCCNC(=S)NCCOCCOCCOCCN1` here?
A: -1.99% (inactive)

Q: Which inhibition does the source give for `Clc1ccc(-n2ncc3c(NCCCn4ccnc4)ncnc32)cc1` here?
A: -5.48% (inactive)

Q: With `Cc1cc(NCCCn2ccnc2)n2ncc(-c3ccccc3)c2n1` as the compound, how does the inhibition read?
A: 18.5% (inactive)

Q: For `CC(C)(C)c1cc(-n2ccnc2)n2ncc(-c3ccc(Cl)cc3)c2n1`, which inhibition is on record?
A: 6.96% (inactive)

Q: With `Cc1cc(NCCCN2CCOCC2)n2ncc(-c3ccccc3)c2n1` as the compound, how does the inhibition read?
A: 7.39% (inactive)

Q: For `COC(=O)c1cc(Br)c(=O)n(CCC2=CCCCC2)c1`, which inhibition is on record?
A: -7.27% (inactive)

Q: For `O=C(NC(=S)Nc1ccc(CN2CCOCC2)cc1)c1ccco1`, which inhibition is on record?
A: -0.41% (inactive)

Q: With `COc1ccc(-c2[nH]ncc2CN2CCC(N3CCSCC3)CC2)c(F)c1` as the compound, how does the inhibition read?
A: -0.36% (inactive)

Q: Which inhibition does the source give for `Cc1ccc(-c2nn(-c3ccccc3)cc2/C=N/NC(=O)c2ccc(Br)o2)cc1` here?
A: 0.66% (inactive)

Q: Which inhibition does the source give for `Clc1ccc(Cl)c(OCCCCNCc2ccccc2)c1` here?
A: 11.2% (inactive)

Q: For `Clc1cc(Br)ccc1OCCCNCc1ccccc1`, which inhibition is on record?
A: 23% (inactive)

Q: With `Cc1ccc(C)c(OCCCC(=O)Nc2ccc(N3CCOCC3)cc2)c1` as the compound, how does the inhibition read?
A: -9.52% (inactive)

Q: Which inhibition does the source give for `Cn1c(SCC(=O)N2CCOCC2)nnc1-c1cnccn1` here?
A: -10.3% (inactive)

Q: Which inhibition does the source give for `CCCCOc1ccc(C(=O)Nc2cc(C)c(OCC(=O)N3CCOCC3)c(C)c2)cc1` here?
A: -1.36% (inactive)

Q: For `CCC(C)[C@H](N)c1nnc(SCC(=O)c2ccc(Cl)cc2)o1` (stereo partly specified), which inhibition is on record?
A: -1.21% (inactive)

Q: With `Cn1c(SCCCC(=O)c2ccc(F)cc2)nnc1-c1ccncc1` as the compound, how does the inhibition read?
A: 5.49% (inactive)

Q: With `CC1=C(CCN2CCN(C(C)C)C(CCO)C2)C(C)(C)CCC1` (stereo unspecified) as the compound, how does the inhibition read?
A: 1.16% (inactive)

Q: With `CC1=C(CCN2CCN(C3CCCC3)C(CCO)C2)C(C)(C)CCC1` (stereo unspecified) as the compound, how does the inhibition read?
A: 3.37% (inactive)

Q: Which inhibition does the source give for `CC1(C)Oc2ccc3ccc(=O)oc3c2/C(=C/Nc2ccccn2)C1=O` here?
A: -6.19% (inactive)

Q: Which inhibition does the source give for `COc1ccc(OC)c(CCNC(=O)C(=O)Nc2ccc3nc4n(c(=O)c3c2)CCCCC4)c1` here?
A: 9.2% (inactive)

Q: For `N#C/C(=C\Nc1ccc2c(c1)OCCO2)c1nc(-c2ccccc2)cs1`, which inhibition is on record?
A: -0.56% (inactive)

Q: For `COc1cccc(-c2csc(/C(C#N)=C/Nc3cc4oc5ccccc5c4cc3OC)n2)c1`, which inhibition is on record?
A: 6.75% (inactive)

Q: Which inhibition does the source give for `Cc1ccc(-c2csc(/C(C#N)=C/Nc3ccc4c(c3)OCCO4)n2)cc1` here?
A: -3.12% (inactive)

Q: With `COc1ccc(-c2csc(/C(C#N)=C/Nc3ccc4c(c3)OCCO4)n2)cc1` as the compound, how does the inhibition read?
A: 5.83% (inactive)

Q: With `COc1cc2c(cc1N/C=C(\C#N)c1nc(-c3ccc(F)cc3)cs1)oc1ccccc12` as the compound, how does the inhibition read?
A: 5.47% (inactive)

Q: Which inhibition does the source give for `CCN(CC)CCOC(=O)c1cccc(OC)c1` here?
A: -3.6% (inactive)

Q: With `Cn1c(=O)c2c(ncn2CC(=O)OCC(=O)NCc2ccc(Cl)cc2)n(C)c1=O` as the compound, how does the inhibition read?
A: -4.25% (inactive)

Q: Which inhibition does the source give for `CCOC(=O)CSC(CC)C(=O)Nc1nnc(CC)s1` (stereo unspecified) here?
A: 8.43% (inactive)

Q: For `Cc1cc(Cl)ccc1N(CC(=O)NCc1ccc2c(c1)OCO2)S(C)(=O)=O`, which inhibition is on record?
A: -3.37% (inactive)

Q: With `O=C(CCC(=O)c1cccs1)OCc1nc2ccccc2s1` as the compound, how does the inhibition read?
A: -8.64% (inactive)

Q: For `CC[C@@H](CO)C1CC2NC3CC4(c5ccccc5N(C)[C@@H]24)C(O)C31` (stereo partly specified), which inhibition is on record?
A: -2.7% (inactive)

Q: For `COc1ccc(/C=N/N2C(=O)c3ccccc3C2=O)cc1`, which inhibition is on record?
A: 1.55% (inactive)

Q: For `CCCCC(=O)Nc1nc(C)c(-c2csc(Nc3ccccc3OC)n2)s1`, which inhibition is on record?
A: 6.85% (inactive)

Q: Which inhibition does the source give for `CCCCCC(=O)Nc1nc(C)c(-c2csc(Nc3ccccc3OC)n2)s1` here?
A: 3.41% (inactive)

Q: For `CCN(CC)CCCN1C(=O)C(O)=C(C(=O)c2cc3ccccc3o2)C1c1ccccn1` (stereo unspecified), which inhibition is on record?
A: -1.65% (inactive)

Q: Which inhibition does the source give for `CC(=O)Nc1ccc(S(=O)(=O)NCCC(=O)Nc2ccc(C)c(Cl)c2)cc1` here?
A: 1.88% (inactive)

Q: Which inhibition does the source give for `N#CCSCC(=O)Nc1ccc(Cl)cc1` here?
A: -6.68% (inactive)

Q: Which inhibition does the source give for `Cc1ccc(S(=O)(=O)NCCC(=O)Nc2ccc(Cl)c(Cl)c2)cc1C` here?
A: 68.7% (inactive)

Q: With `Cc1ccc(NC(=O)CSCC#N)cc1` as the compound, how does the inhibition read?
A: -3.07% (inactive)

Q: For `O=C(Nc1cccc(S(=O)(=O)NC2=NCCCCC2)c1)c1cc(-c2ccncc2)nc2ccccc12`, which inhibition is on record?
A: 5.09% (inactive)

Q: For `CNc1nc(N)c(C(=O)C23CC4CC(CC(C4)C2)C3)s1`, which inhibition is on record?
A: 7.78% (inactive)

Q: For `CC1CN(c2ncc(/C=N/NC(=O)c3ccccc3O)s2)CC(C)O1` (stereo unspecified), which inhibition is on record?
A: 48% (inactive)

Q: Which inhibition does the source give for `OCCOCCN1CCN(C(c2ccccc2)c2ccc(Cl)cc2)CC1` (stereo unspecified) here?
A: -10.7% (inactive)

Q: With `c1ccc(OCCOCCN2CCOCC2)cc1` as the compound, how does the inhibition read?
A: 8.38% (inactive)

Q: Which inhibition does the source give for `O=C(NN1CCN(Cc2ccccc2)CC1)c1ccc(Cl)cc1` here?
A: -1.31% (inactive)

Q: Which inhibition does the source give for `CC(C)(C)OC(=O)COc1cc(O)c2c(=O)cc(-c3ccccc3)oc2c1` here?
A: 5.56% (inactive)

Q: For `CCOc1ccc(-c2nnc(-c3ccccc3)o2)cc1`, which inhibition is on record?
A: 8.69% (inactive)

Q: With `O=C(COc1cc(O)c2c(=O)cc(-c3ccccc3)oc2c1)c1ccccc1` as the compound, how does the inhibition read?
A: -4.52% (inactive)

Q: With `CCOC(=O)c1cc(=O)c2ccc(OCC(=O)Nc3ccccc3)cc2o1` as the compound, how does the inhibition read?
A: 3.25% (inactive)

Q: For `NC(=O)COc1ccc2oc(-c3ccccc3)cc(=O)c2c1`, which inhibition is on record?
A: 1.94% (inactive)

Q: Which inhibition does the source give for `CCOC(=O)Cc1nnc(-c2ccccc2)o1` here?
A: -3.07% (inactive)

Q: For `CCc1ccc(C(=O)COC(=O)c2ccc(-c3nnc(-c4ccccc4)o3)cc2)cc1`, which inhibition is on record?
A: -8.3% (inactive)

Q: With `CCOC(=O)c1cccc(COC(=O)c2cccc(-c3nnc(-c4ccccc4)o3)c2)c1` as the compound, how does the inhibition read?
A: 2.8% (inactive)

Q: With `C#CCn1c(=NC(=O)c2ccc(Br)s2)sc2cccc(OC)c21` as the compound, how does the inhibition read?
A: 49.8% (inactive)

Q: With `CCn1c(=O)cc(SCC(=O)N2CCN(c3ccccc3OC)CC2)c2ccccc21` as the compound, how does the inhibition read?
A: -4.03% (inactive)

Q: With `COP(=O)(NC(=O)C(Cl)(Cl)Cl)OC` as the compound, how does the inhibition read?
A: -4.54% (inactive)

Q: For `Cc1ccc(SCC(=O)Nc2ccc(N3CCN(c4ccccc4)CC3)c(F)c2)cc1`, which inhibition is on record?
A: 3.11% (inactive)

Q: Which inhibition does the source give for `CS(=O)(=O)NCCNc1ccc(C(F)(F)F)cc1[N+](=O)[O-]` here?
A: -3.33% (inactive)

Q: With `COc1ccc(C2CC(=O)C(C=NCCO)=C(O)C2)cc1OC` (stereo unspecified) as the compound, how does the inhibition read?
A: -9.01% (inactive)

Q: With `CN(CCc1cnn(C)c1)Cc1cn[nH]c1-c1ccc(-c2ccccc2)cc1` as the compound, how does the inhibition read?
A: 3.7% (inactive)

Q: Which inhibition does the source give for `Cc1c(NC(=O)/C(=C\c2ccccc2)NC(=O)c2ccccc2)c(=O)n(-c2ccccc2)n1C` here?
A: -13.7% (inactive)

Q: With `COc1ccc(OCC(=O)N/N=C2\CCCc3ccccc32)cc1` as the compound, how does the inhibition read?
A: 1.63% (inactive)

Q: With `O=C(NNS(=O)(=O)c1ccccc1Cl)c1nn(-c2ccc(F)cc2)ccc1=O` as the compound, how does the inhibition read?
A: 2.66% (inactive)

Q: For `O=C(O)COc1ccc2c(-c3ccccc3)cc(=O)oc2c1`, which inhibition is on record?
A: -6.46% (inactive)

Q: Which inhibition does the source give for `CCOc1ccc(-c2nnc(-c3ccncc3)o2)cc1` here?
A: 7.35% (inactive)

Q: With `CC(Oc1ccc2c(-c3ccccc3)cc(=O)oc2c1)C(=O)O` (stereo unspecified) as the compound, how does the inhibition read?
A: -19.3% (inactive)

Q: For `CCOC(=O)C(Oc1ccc2c(-c3ccccc3)cc(=O)oc2c1)c1ccccc1` (stereo unspecified), which inhibition is on record?
A: 15.1% (inactive)

Q: With `O=C(O)C(Oc1ccc2c(-c3ccccc3)cc(=O)oc2c1)c1ccccc1` (stereo unspecified) as the compound, how does the inhibition read?
A: -7.84% (inactive)

Q: With `CCOc1ccc(-c2nnc(-c3ccc(OC)cc3)o2)cc1` as the compound, how does the inhibition read?
A: 3.3% (inactive)

Q: Which inhibition does the source give for `N#Cc1ccc(NC(=O)c2cc(-c3cccs3)on2)cc1` here?
A: -3.45% (inactive)

Q: Which inhibition does the source give for `Cc1cc(C(=O)CSc2nnc(-c3ccc(Cl)cc3)n2C)c(C)n1CC1CCCO1` (stereo unspecified) here?
A: -5.79% (inactive)

Q: With `CCn1c(=O)c(=O)[nH]c2cc(C(=O)NC3CCCC3)ccc21` as the compound, how does the inhibition read?
A: -14.3% (inactive)

Q: With `COC(=O)c1cc(C)nc(Sc2ccccc2NC(C)=O)n1` as the compound, how does the inhibition read?
A: -6.62% (inactive)

Q: For `Nc1ncc2c(n1)-c1ccccc1CC2`, which inhibition is on record?
A: 4.21% (inactive)

Q: Which inhibition does the source give for `COc1ccc(-c2cnc(N)nc2-c2ccc(OC)cc2O)cc1` here?
A: -8.12% (inactive)

Q: Which inhibition does the source give for `Cc1ccc(-c2ccc(SCC(=O)Nc3cc(C)on3)nn2)cc1` here?
A: 1.42% (inactive)

Q: Which inhibition does the source give for `CCOC(=O)c1ccc(NC(=O)CSc2ccc(-c3ccncc3)nn2)cc1` here?
A: 78% (inactive)

Q: With `Cc1nonc1NC(=O)CSc1ccc(-c2ccccc2)nn1` as the compound, how does the inhibition read?
A: 29.3% (inactive)

Q: For `Cc1csc(NC(=O)CSc2ccc(-c3ccccc3)nn2)n1`, which inhibition is on record?
A: -4.14% (inactive)

Q: For `CC(=O)Nc1cccc(NC(=O)CSc2ccc(-c3ccccn3)nn2)c1`, which inhibition is on record?
A: 5.52% (inactive)

Q: For `Cc1nnc(NC(=O)CSc2ccc(-c3ccccn3)nn2)s1`, which inhibition is on record?
A: -8.09% (inactive)

Q: Which inhibition does the source give for `Cc1ccc(CNC(=O)CSc2ccc(-c3ccccn3)nn2)cc1` here?
A: 9.75% (inactive)

Q: With `CCOC(=O)c1ccccc1NC(=O)CSc1ccc(-c2cccnc2)nn1` as the compound, how does the inhibition read?
A: 1.73% (inactive)

Q: For `CC(C)CNC(=O)c1cccc(NC(=O)C(C)Oc2ccccc2)c1` (stereo unspecified), which inhibition is on record?
A: 9.89% (inactive)
